Screening data (PubChem)
Rows were chosen to be rich in hits. Some 21% of all compounds tested hit in one or more screens of this group.
Shiga toxin inh = Shiga toxin inhibition | inhibition, % at 38.7 µM | Vero cells, Shiga toxin protein synthesis inhibition reporter | 290,000 compounds, 9.2% hits; in the data active = inhibition mostly above about 28%, no sharp cut-off; inactive = mostly below about 43%; note: 0% is about no effect
Pf growth 48h = inhibits P. falciparum growth in the first generation, 48 h; P. falciparum luciferase growth in erythrocytes, 48 h; Potency, µM (titrated, usually from 28.7 µM), for the others: top-dose activity change, negative = inhibition, usual class: inhibitors; 310,000 compounds, 5.9% hits; AID 504832; note: potency is the fitted concentration of half-maximal effect; % is set by controls: 0 for no effect and ±100 for the full control effect
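A one-generation exposure of luciferase-tagged malaria parasites in RPMI 1640/Albumax erythrocyte culture, 37 C and 5% CO2. Inhibition is inferred from decreased luminescence after adding detection reagent.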
Cycloheximide cs = counter-screen hit for Shiga toxin inhibitors, cycloheximide. cell reporter, cycloheximide protein synthesis inhibition counterscreen. max response, %. 300,000 compounds, 12% hits; in the data active = max response mostly above about 13%, no sharp cut-off; inactive = mostly below about 14%; note: read at 38.3 µM for the half of the compounds with a filed dose; 0% is about no effect
Pf growth 96h = P. falciparum growth inhibition at 96 hours; 320,000 compounds, 6.9% hits; P. falciparum luciferase reporter growth, 96 h; Potency, µM (series often up to 28.7 µM), inactives show at the top dose activity change, negative = inhibition, most hits filed as inhibitors; AID 504834; note: potency is the fitted concentration of half-maximal effect; % is set by controls: 0 for no effect and ±100 for the full control effect
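Compounds incubated with erythrocytes infected by luciferase-expressing P. falciparum (2% hematocrit, 0.05% parasitemia final) for 96 hours, 37 C in 5% CO2. Growth inhibition scored as decreased luciferase luminescence.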
NS1 function inh = blocks influenza NS1 protein function; Potency, µM (doses to about 46.1 µM), for inactives: top-dose activity, positive = more growth; 270,000 compounds, 0.4% hits; calls by dose curve; note: potency is the fitted concentration of half-maximal effect; actives are rising curves; nearly all actives have a fitted effect of over 50% in size
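A cell-based growth assay was used: compounds that relieve NS1-induced slow growth of budding yeast raise OD600. Assay medium was yeast nitrogen base with ammonium sulphate and -URA supplement, pH 6.0, with 2% galactose.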
An asterisk follows results filed as active; i = inactive; ? = inconclusive; nt = no result shown; + = active, no number; [ ] = another dose, or the depositor's remark. Unless noted, calls come from the whole dose curve; as a rule, active = well fitted inhibition curve with a large enough effect; inconclusive = small, poorly fitted or top-dose-only effect, or another doubt; inactive = no such curve, though single readings can be large or run the other way.

SMILES	Shiga toxin inh	Pf growth 48h	Cycloheximide cs	Pf growth 96h	NS1 function inh
C/C(=N\NC(=O)C1CC1)c1ccc(Cl)c(Cl)c1	-15.1	nt	3.6	4.15µM*	-15.4%
COc1cccc(CN2CCN(C(=O)C3CCC(=O)N(C4CCCC4)C3)CC2)c1 (stereo unspecified)	-5.5	?	6.2	-21.0%	15.8%
CCCCCCCCc1ccc(-c2ccc(C(=O)O)cc2)cc1	-9.4	nt	-8.1	nt	nt
Cc1ccc(NCc2cc3cc4c(cc3n(CC(=O)Nc3ccc(C)cc3)c2=O)OCCO4)cc1	-12.9	nt	6.4	nt	nt
CCCCCCn1c(COc2ccccc2F)nnc1SCC(=O)N1c2ccccc2NC(=O)C1(C)C	-28.5	13.1µM*	-2.4	8.28µM*	?
O=C(CCCSc1nnnn1-c1cccc2ccccc12)c1ccc(F)cc1	-1.2	?	-1.4	?	11.4%
O=C(N/N=C/C(Cl)=C/c1ccccc1)c1ccc2c(c1)OCO2	nt	1.2%	nt	?	nt
Cc1cccc(NC(=O)c2nc[nH]c2C(=O)N(C)Cc2ccccc2)c1	nt	13.1%	nt	?	nt
O=c1c2cc([N+](=O)[O-])ccc2nc2n1CCCC2	-5.4	nt	-1.1	439.8%	2.5%
O=C(COC(=O)c1ccc(F)cc1F)NC1CC1	12.5	70.6%	4.5	-8.9%	nt
COc1ccc(-c2nc3ccccc3c(=O)[nH]2)cc1	55.7*	203.6%	43.3*	145.5%	-17.2%
COc1ccc(/C=C2\N=C3CCCCCN3C2=O)cc1	76.2*	9.7%	41.4*	15.9%	nt
COCCN(C(=O)COC(=O)C1CCC(C(C)(C)C)CC1)c1c(N)n(Cc2ccccc2)c(=O)[nH]c1=O (stereo unspecified)	nt	-25.4%	nt	?	nt
CCCNC(=O)c1ccccc1SCc1c(C)noc1C	-13.6	1.7%	-1.9	?	4.0%
Cc1nc(SCCOc2ccccc2F)[nH]c(=O)c1Cc1ccccc1	-7.3	-6.2%	23.2	?	nt
Cc1[nH]c2ccccc2c1C(=O)CCl	-1.5	?	-1.5	10.4µM*	7.4%
Cc1nc(CSc2ccccc2)cc(=O)[nH]1	22.0	224.4%	5.5	-18.5%	nt
CCOC(=O)CCC(NC(=O)c1ccc(NCN2C(=O)c3ccccc3C2=O)cc1)C(=O)OCC (stereo unspecified)	-24.0	nt	-6.0	4.15µM*	0.2%
CCOC(=O)C1=NN(c2ccc(OC)cc2)C(c2ccccc2)CC1=O (stereo unspecified)	-2.4	?	-3.4	?	7.1%
Cc1cccc(N2CCN(C(=O)c3cc4ccccc4oc3=O)CC2)c1C	17.4	-4.3%	19.5*	?	-51.7%
Cc1ccccc1C(=O)NNC(=O)C12CC3CC(CC(C3)C1)C2	-7.8	-6.2%	-2.7	?	-1.8%
CCC(=O)Nc1cc(C)c(NC(=O)CCc2ccccc2)cn1	-0.5	17.0%	-2.1	?	7.2%
O=C(O)c1ccc(C(=O)Nc2cccc3ccccc23)c(C(=O)O)c1	1.9	42.0%	1.2	?	4.5%
CCN(CC)c1ccc(/C=N/N2CCN(c3ccccn3)CC2)cc1	-7.8	?	1.5	22.2%	0.7%
Cc1cccc(/C=N/NC(=O)C2CCCNC2=O)c1 (stereo unspecified)	13.0	9.5%	-1.2	-7.4%	-10.3%
SMILES	Shiga toxin inh	Pf growth 48h	Cycloheximide cs	Pf growth 96h	NS1 function inh
S=C(N/N=C/c1cccs1)NC1CC2CCC1C2 (stereo unspecified)	46.5*	?	24.0*	10.4µM*	-43.6%
CCCOc1ccc(-c2cn3ccccc3n2)cc1[N+](=O)[O-]	+	143.7%	134.3*	491.3%	3.5%
Cn1ccc(C(=O)Nc2ccc(Br)cc2Br)n1	167.0*	i	104.4*	427.1%	3.9%
O=C1C(Cl)=C(NS(=O)(=O)c2ccc([N+](=O)[O-])cc2)C(=O)c2ccccc21	-3.1	?	-1.4	5.22µM*	0.9%
CC1(C)CC(=O)C(Sc2nnc(-c3ccc(O)cc3)n2CC2CCCO2)C(=O)C1 (stereo unspecified)	-9.2	nt	-3.6	1.04µM*	-2.6%
O=C1CCCC2=C1C(c1ccsc1)CC(=O)N2c1ccccc1F (stereo unspecified)	-2.8	10.3%	-2.7	?	nt
CCc1ccc(Nc2n[n+](-c3ccccc3)c(-c3ccc(C(=O)O)cc3)s2)cc1	16.6	28.3%	-1.4	?	14.7%
Cc1ccc2nc(Cl)c(/C=N/Nc3ccc(C(=O)O)cc3)cc2c1	36.4	-39.0%	32.2*	-7.0%	1.2%
CCc1ccc(C(=O)CSc2nc(C)cc(=O)[nH]2)cc1	49.4*	6.8%	31.8*	-19.6%	1.9%
COc1ccc[nH]c1=O	-4.3	12.5%	9.1	nt	7.9%
CC1(C)Cc2c(c(N3CCOCC3)nc3snc(NC(=O)c4ccccc4)c23)CO1	-6.8	nt	-2.4	8.28µM*	-5.9%
Cc1ccc(NC(=O)Nc2ccc(S(N)(=O)=O)cc2)cc1	49.3*	31.2%	30.1*	10.7%	nt
O=C(Nc1nc(-c2ccco2)cs1)c1ccccc1	36.2	nt	31.7*	84.3%	-53.4%
O=C(Nc1ccc(F)cc1)c1cc(S(=O)(=O)N2CCCCC2)ccc1F	-2.9	-0.7%	0.9	-10.5%	4.2%
COc1ccc(CN2CCN(Cc3csc(C(C)=O)c3)CC2CCO)c(C)c1C (stereo unspecified)	-0.8	-18.6%	-0.9	?	2.0%
CC(NC(=O)OC(C)(C)C)C(=O)NC(CCC(=O)OCc1ccccc1)C(N)=O (stereo unspecified)	-4.5	-1.5%	2.8	-21.9%	nt
CCOC(=O)C(C)CC(C)C(=O)N1CCOCCN(C(=O)C(C)CC(C)C(=O)OCC)CCOCC1 (stereo unspecified)	25.7	8.28µM*	1.4	82.1%	-1.7%
O=C(CSc1nccn1-c1ncc(C(F)(F)F)cc1Cl)c1ccc(Cl)cc1	+	120.4%	47.3*	116.1%	-0.4%
NC(=O)c1nsc(C(=O)N(c2ccc(Cl)cc2)C(C(=O)NCC2CCCO2)c2cccs2)c1N (stereo unspecified)	20.7	?	-1.0	5.4%	-1.9%
CSc1nc2nc(C(F)(F)F)cc(-c3ccccc3)n2n1	-4.5	nt	-0.5	2.94µM*	-2.3%
Cc1ccc2cc(C(=O)O)c(C)nc2c1	8.2	33.6%	2.7	40.4%	5.7%
Cc1ccc(S(=O)(=O)C2(C(=O)Nc3ccc(C(C)C)cc3)CC2)cc1	82.7*	29.0%	49.7*	-36.8%	nt
C=CCn1cccc(C(=O)Nc2ccc(Cl)cc2)c1=O	64.0*	88.1%	36.4*	110.5%	-36.7%
Cc1nc(C)c(-c2ccc(SCc3cccc(F)c3)nn2)s1	24.7	-2.4%	20.6*	63.2%	-13.1%
Cc1cccc(C)c1NC(=O)/C(=C/c1ccco1)c1ccccc1	-2.4	nt	0.9	10.4µM*	-0.5%
c1ccc(NNC2=NCCCCC2)cc1	3.6	33.7%	16.6	36.8%	-9.3%
Cc1ccc(C(=O)NCCc2nnc3ccc(SCC(=O)NCc4ccc(F)cc4)nn23)cc1	-6.0	-15.9%	9.2	9.28µM*	4.4%
Cc1ccc(NC(=O)NCCN2C(=O)C3C4C=CC(C4)C3C2=O)cc1 (stereo unspecified)	134.2*	nt	111.7*	?	4.4%
Nc1c(C(=O)Nc2nccs2)sc2nc(-c3cccs3)cc(C(F)(F)F)c12	-3.4	nt	2.9	6.4%	-4.6%
COc1cc(-c2cc(C(=O)NCc3ccc(S(N)(=O)=O)cc3)c3ccccc3n2)cc(OC)c1OC	-8.3	?	-4.1	?	-11.3%
